Assay results reported in PubChem BioAssay (NCATS).
Several values for one entry are separate records, joined by “and”; a condition that tells them apart may be missing. Equal values may be shown once. Records with an inconclusive call do not appear. Activity calls are given as the source filed them. Unless noted, calls come from the whole dose curve; as a rule, active = well fitted curve in the direction sought with a large enough effect; inconclusive = small, poorly fitted or top-dose-only effect, or another doubt; inactive = no such curve, though single readings can be large; an effect the other way counts as inactive or inconclusive.

Columns and labels:
[1] = molecular target: Estrogen receptor (Homo sapiens) (UniProt P03372); test: qHTS assay for small molecule antagonists of estrogen receptor alpha signaling (AID 588513; active = well fitted curve in the direction sought with a large enough effect in the signal ratio, with a control signal flat, not every such curve was filed as active; the % refers to the signal ratio; note: potency is the fitted concentration of half-maximal effect)
Method in brief: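 ER-alpha-UAS-bla GripTite HEK 293 cells in medium with 2% charcoal/dextran-treated FBS were preincubated 4 h at 37 C, dosed with compound (1:2 titration), stimulated with 0.5nM 17-beta-estradiol for 18 h, then read by CCF4 beta-lactamase fluorescence.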

[2] = molecular target: Peroxisome proliferator-activated receptor gamma (Homo sapiens) (UniProt P37231); test: qHTS assay for small molecule agonists of peroxisome proliferator-activated receptor gamma signaling (AID 588536; active = well fitted curve in the direction sought with a large enough effect in the signal ratio, with a control signal flat, not every such curve was filed as active; the % refers to the signal ratio;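 note: 0% = DMSO basal wells and 100% = rosiglitazone at 2 µM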)
Method in brief: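 Test agents, titrated, stimulated HEK293 UAS-bla cells overnight (16 h, 37 C). Substrate CCF4 was then added for two hours at room temperature before fluorescence reading.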

[3] = molecular target: Vitamin D3 receptor (Homo sapiens) (UniProt P11473); test: qHTS assay for small molecule agonists of vitamin D receptor signaling (AID 588543; calls by dose curve;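 note: 0% = DMSO basal and 100% = reference agonist control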)
Method in brief: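 GeneBLAzer VDR-UAS-bla HEK293T cells in 2% charcoal-stripped FBS medium were dosed with compound titrations for 16 h at 37 °C; CCF4 β-lactamase readout (405 nm ex, 460/530 nm em). EC50 and efficacy from Hill fits, normalized to 50 nM calcitriol (100%) and DMSO (0%).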

[4] = qHTS assay for small molecule agonists of retinoid X receptor alpha signaling (AID 588544; calls by dose curve;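 for activation: 0% = DMSO basal wells and 100% = reference agonist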); details: HEK293T RXRa-UAS-bla, beta-lactamase reporter, 18 h; 530 nm emission
[5] = molecular target: Retinoic acid receptor RXR-alpha (Homo sapiens) (UniProt P19793); test: as above
[6] = molecular target: Thyroid hormone receptor beta (Homo sapiens) (UniProt P10828); test: qHTS assay for small molecule agonists of thyroid hormone receptor beta signaling (AID 588545; calls by dose curve;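 note: 0% = DMSO only and 100% = 10 nM T3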)
Method in brief: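 Stimulation of a TR-driven beta-lactamase reporter was quantified in GripTite HEK 293 cells. Compound series ran for 18 hrs; curves were normalized to T3 and DMSO controls and fitted to yield EC50.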

[7] = qHTS assay for small molecule activators of the p53 signaling pathway (AID 651743; active = well fitted activation curve with a large enough effect in the signal ratio, not every such curve was filed as active; the % refers to the signal ratio; note: series mostly up to about 92 µM; % of control where 0% means no effect); details: HCT-116 p53RE-bla, beta-lactamase FRET ratio, 16 h; activation: stronger effect = higher value
Method in brief: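 p53RE-bla HCT-116 cells with a stably integrated beta-lactamase reporter under p53 response elements were plated, rested 5 hours at 37 C/5% CO2, then exposed to compounds in DMSO for 16 hours at 37 C. LiveBLAzer B/G FRET substrate was read after 2 hours at room temperature.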

[8] = qHTS assay for environmental chemicals that activate the Aryl hydrocarbon Receptor (AhR) signaling pathway (AID 651777); details: 1A2-DRE human hepatoma cells, luciferase, 24 h; activation: stronger effect = higher value; note: % of control where 0% means no effect; nearly all actives have a fitted effect of over 15% in size
Method in brief: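 Measured luciferase activity, read 30 min after One-Glo addition at room temperature, from human hepatoma cells bearing a dioxin response element–CYP1A2 promoter reporter and exposed to compound for 24 hr at 37 C.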

[9] = molecular target: Peroxisome proliferator-activated receptor alpha (Homo sapiens) (UniProt Q07869); test: qHTS assay for small molecule agonists of the peroxisome proliferator-activated receptor alpha (PPARalpha) signaling pathway (AID 651778); details: PathHunter PPARalpha complementation, chemiluminescence, 6 h; max response: stronger effect = higher value; note: % of control where 0% means no effect
Method in brief: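 Cells plated at 2,000/well and held overnight at 37 C, 5% CO2, then compound added by pin tool for 6 hr; after PathHunter detection reagent and 60 min at room temperature, chemiluminescence from enzyme complementation was read.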

[10] = qHTS assay for small molecule agonists of the antioxidant response element (ARE) signaling pathway measured by Nrf2-dependant transcriptional activity (AID 720636; active = well fitted curve in the direction sought with a large enough effect in the repeat runs; an effect the other way counts as inactive or inconclusive;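 note: HepG2 cells with an ARE-driven luciferase reporter; % of control where 0% means no effect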)
Method in brief: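 In HepG2 cells engineered with an Nrf2-responsive luciferase gene, ARE induction was quantified as luminescence after 16 hr compound treatment at 37 C.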

[11] = qHTS assay for small molecule agonists of the antioxidant response element (ARE) signaling pathway measured by Nrf2-dependant transcriptional activity - cell viability counter screen (AID 720653; active = well fitted curve in the direction sought with a large enough effect in the repeat runs; an effect the other way counts as inactive or inconclusive; note: potency is the fitted concentration of half-maximal effect; for max response: % is set by controls: 0 for no effect and ±100 for the full control effect); details: ARE-bla HepG2 viability, CellTiter-Glo ATP luminescence, 16 h; max response: stronger effect = lower value
Method in brief: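 ARE-bla HepG2 cells (2,000/well) rested 5 hrs at 37C/5% CO2, then exposed to compounds in DMSO for 16 hrs. Viability was read in the same wells as intracellular ATP by luminescence, 30 min at room temperature after reagent addition.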

[12] = qHTS assay for cell viability of HEK293 cells (AID 743288); details: ATP luminescence (CellTiter-Glo), 18 h; max response: stronger effect = lower value; note: nearly all actives have a fitted effect of over 50% in size; note: potency is the fitted concentration of half-maximal effect; for max response: % is set by controls: 0 for no effect and ±100 for the full control effect
Method in brief: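 Parental HEK293 cells were seeded at 2,000 cells/well, rested at least 5 h at 37 C, then exposed to compounds in DMSO for 18 h at 37 C. Viability was read as ATP-dependent luciferase luminescence after 30 min at room temperature.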

[13] = qHTS assay for cell viability of the p53RE-bla HCT-116 cell line (AID 743292); note: nearly all actives have a fitted effect of over 55% in size; note: potency is the fitted concentration of half-maximal effect
Method in brief: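 Intracellular ATP of p53RE-bla HCT-116 cells measured by luciferase luminescence following 16 h compound incubation at 37 C; DMSO-only wells served as vehicle controls.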

[14] = qHTS assay for small molecule antagonists of peroxisome proliferator-activated receptor delta signaling (AID 588535); details: HEK293T PPARd-UAS-bla, beta-lactamase FRET ratio, 18 h; 460 nm channel;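 note: cells co-treated with a PPAR-delta agonist as stimulator during compound exposure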
Method in brief: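 GeneBLAzer PPAR-delta-UAS-bla HEK293T cells in medium with 2% charcoal/dextran FBS were preincubated 5 hrs at 37 C, then given compounds, incubated 18 hrs at 37 C, and read by CCF4 beta-lactamase fluorescence; IC50 from Hill fits.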

[15] = molecular target: Peroxisome proliferator-activated receptor delta (Homo sapiens) (UniProt Q03181); test: qHTS assay for small molecule agonists of peroxisome proliferator-activated receptor delta signaling (AID 588534; calls by dose curve;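 note: 0% = DMSO basal wells and 100% = positive control agonist at 10 µM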)
Method in brief: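 Cell-based beta-lactamase reporter assay run in agonist mode: cells seeded and incubated 5 hrs at 37 C, compounds added and incubated 18 hrs at 37 C. CCF4 dye fluorescence read after 2 hrs at RT; EC50 and efficacy from Hill fits.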

[16] = molecular target: Vitamin D3 receptor (Homo sapiens) (UniProt P11473); test: qHTS assay for small molecule antagonists of vitamin D receptor signaling (AID 588541; calls by dose curve;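 note: receptor activated by calcitriol during compound treatment; series mostly up to about 77 µM; % is set by controls: 0 for no effect and ±100 for the full control effect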)
Method in brief: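 VDR-UAS-bla HEK293T cells (2000/well, 2% charcoal-stripped FBS) were treated with titrated compounds plus 1-alpha,25-dihydroxyvitamin D3 (50 nM or 3 nM final) for 16 h at 37 C. CCF4 beta-lactamase fluorescence was read; Hill fits gave IC50.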

[17] = qHTS assay for small molecule antagonists of retinoid X receptor alpha signaling (AID 588546; active = well fitted inhibition curve with a large enough effect in the signal ratio, with a control signal flat, not every such curve was filed as active; the % refers to the signal ratio;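 note: cells stimulated with 9-cis-retinoic acid as agonist; % is set by controls: 0 for no effect and ±100 for the full control effect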); details: HEK293T RXRa-UAS-bla, beta-lactamase ratio, antagonist mode; measured here: W530 green channel, cytotoxicity proxy
Method in brief: (§1)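 Beta-lactamase reporter inhibition, read as CCF4 fluorescence ratio (ex 405, em 460/530 nm) after 2 h at RT. HEK293T UAS-bla cells, 2500/well, were stimulated with 9-cis-RA at 500 or 100 nM final alongside test compound for 18 h at 37 C.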

[18] = molecular target: Retinoic acid receptor RXR-alpha (Homo sapiens) (UniProt P19793); test: as above; details: HEK293T RXRa-UAS-bla, beta-lactamase ratio, antagonist mode
Method in brief: as §1

[19] = molecular target: Nuclear receptor subfamily 1 group I member 2 (Rattus norvegicus) (UniProt Q9R1A7); test: qHTS assay for small molecule activators of the rat pregnane X receptor (rPXR) signaling pathway (AID 651751; call rule not given here; note: 0% is about no effect); details: rPXR reporter cells, luciferase (One-Glo), 24 h
[20] = molecular target: Peroxisome proliferator-activated receptor gamma (Homo sapiens) (UniProt P37231); test: qHTS assay for small molecule antagonists of peroxisome proliferator-activated receptor gamma signaling (AID 588537; active = well fitted inhibition curve with a large enough effect in the signal ratio, with a control signal flat, not every such curve was filed as active; the % refers to the signal ratio;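 note: reporter cells co-stimulated with 50 nM rosiglitazone agonist during compound treatment; % of control where 0% means no effect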)
Method in brief: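 PPAR-gamma-UAS-bla HEK293 cells (3000/well, 1% charcoal/dextran-stripped FBS) were preincubated 6-6.5 h at 37 C, given titrated compounds, then stimulated with 50 nM rosiglitazone for 16 h. Beta-lactamase activity was read with CCF4 dye; IC50 came from Hill fits.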

Chain of Peroxisome proliferator-activated receptor gamma (Homo sapiens) (P37231 whole entry, looked up): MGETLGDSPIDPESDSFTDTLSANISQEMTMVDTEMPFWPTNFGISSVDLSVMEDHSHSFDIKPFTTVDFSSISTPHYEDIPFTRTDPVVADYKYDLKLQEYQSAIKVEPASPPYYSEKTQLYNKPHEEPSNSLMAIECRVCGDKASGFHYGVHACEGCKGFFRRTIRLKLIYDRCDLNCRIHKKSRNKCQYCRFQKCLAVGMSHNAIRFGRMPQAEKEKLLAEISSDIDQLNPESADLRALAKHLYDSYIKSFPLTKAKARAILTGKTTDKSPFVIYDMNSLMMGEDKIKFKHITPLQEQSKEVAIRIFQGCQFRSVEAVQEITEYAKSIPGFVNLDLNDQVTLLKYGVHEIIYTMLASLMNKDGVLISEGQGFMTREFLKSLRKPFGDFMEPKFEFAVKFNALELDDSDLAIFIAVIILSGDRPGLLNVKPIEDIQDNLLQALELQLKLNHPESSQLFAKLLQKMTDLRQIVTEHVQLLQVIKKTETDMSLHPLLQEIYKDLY
Chain of Peroxisome proliferator-activated receptor alpha (Homo sapiens) (Q07869 whole entry, looked up): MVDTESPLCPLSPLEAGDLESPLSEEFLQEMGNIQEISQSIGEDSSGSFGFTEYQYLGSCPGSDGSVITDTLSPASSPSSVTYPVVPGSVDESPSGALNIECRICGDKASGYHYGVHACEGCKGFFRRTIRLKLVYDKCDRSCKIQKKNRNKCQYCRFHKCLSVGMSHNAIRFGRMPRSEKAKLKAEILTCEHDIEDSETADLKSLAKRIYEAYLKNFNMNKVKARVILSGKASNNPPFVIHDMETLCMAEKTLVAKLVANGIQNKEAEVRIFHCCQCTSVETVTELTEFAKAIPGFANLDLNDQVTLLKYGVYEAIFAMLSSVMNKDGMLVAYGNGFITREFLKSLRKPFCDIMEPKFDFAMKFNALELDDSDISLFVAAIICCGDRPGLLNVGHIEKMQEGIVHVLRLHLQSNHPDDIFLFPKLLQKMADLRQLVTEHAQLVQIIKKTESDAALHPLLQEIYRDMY
Chain of Nuclear receptor subfamily 1 group I member 2 (Rattus norvegicus) (Q9R1A7 whole entry, looked up): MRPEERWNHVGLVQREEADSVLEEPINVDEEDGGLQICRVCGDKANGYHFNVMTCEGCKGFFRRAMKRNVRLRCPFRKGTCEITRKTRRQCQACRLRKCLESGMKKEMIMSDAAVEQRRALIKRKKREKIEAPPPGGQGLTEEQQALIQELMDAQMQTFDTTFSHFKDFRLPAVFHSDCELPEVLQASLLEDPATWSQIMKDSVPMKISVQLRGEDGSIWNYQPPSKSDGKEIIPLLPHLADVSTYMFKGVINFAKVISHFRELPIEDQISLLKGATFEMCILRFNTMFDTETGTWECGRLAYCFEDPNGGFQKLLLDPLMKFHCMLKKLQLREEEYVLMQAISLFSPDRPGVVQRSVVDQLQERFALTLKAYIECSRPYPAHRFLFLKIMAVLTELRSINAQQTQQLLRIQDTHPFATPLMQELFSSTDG
Chain of Retinoic acid receptor RXR-alpha (Homo sapiens) (P19793 whole entry, looked up): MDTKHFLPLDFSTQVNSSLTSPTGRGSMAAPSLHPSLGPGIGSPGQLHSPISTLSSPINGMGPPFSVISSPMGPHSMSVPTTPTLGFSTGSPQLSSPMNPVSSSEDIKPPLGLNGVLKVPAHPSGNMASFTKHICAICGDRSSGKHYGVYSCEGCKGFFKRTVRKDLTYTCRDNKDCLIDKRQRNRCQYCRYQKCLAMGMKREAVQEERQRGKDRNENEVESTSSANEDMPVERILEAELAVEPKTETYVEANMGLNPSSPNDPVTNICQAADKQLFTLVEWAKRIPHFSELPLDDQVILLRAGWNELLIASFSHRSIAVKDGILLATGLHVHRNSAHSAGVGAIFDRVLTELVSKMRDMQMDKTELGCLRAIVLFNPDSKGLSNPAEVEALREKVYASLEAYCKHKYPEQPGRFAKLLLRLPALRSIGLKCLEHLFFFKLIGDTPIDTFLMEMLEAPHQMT
Chain of Thyroid hormone receptor beta (Homo sapiens) (P10828 whole entry, looked up): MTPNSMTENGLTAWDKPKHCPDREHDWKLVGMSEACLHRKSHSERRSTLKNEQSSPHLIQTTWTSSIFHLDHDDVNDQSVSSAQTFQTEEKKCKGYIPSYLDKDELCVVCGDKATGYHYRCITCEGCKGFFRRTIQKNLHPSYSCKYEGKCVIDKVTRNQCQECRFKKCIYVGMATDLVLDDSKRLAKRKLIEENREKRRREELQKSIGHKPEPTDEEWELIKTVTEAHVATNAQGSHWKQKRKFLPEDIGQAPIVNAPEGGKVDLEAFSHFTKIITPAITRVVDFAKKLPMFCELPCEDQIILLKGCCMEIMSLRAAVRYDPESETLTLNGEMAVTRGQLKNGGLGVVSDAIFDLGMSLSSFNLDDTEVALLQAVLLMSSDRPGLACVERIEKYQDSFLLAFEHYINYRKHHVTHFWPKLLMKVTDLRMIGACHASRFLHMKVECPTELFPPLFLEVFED
Chain of Estrogen receptor (Homo sapiens) (P03372 whole entry, looked up): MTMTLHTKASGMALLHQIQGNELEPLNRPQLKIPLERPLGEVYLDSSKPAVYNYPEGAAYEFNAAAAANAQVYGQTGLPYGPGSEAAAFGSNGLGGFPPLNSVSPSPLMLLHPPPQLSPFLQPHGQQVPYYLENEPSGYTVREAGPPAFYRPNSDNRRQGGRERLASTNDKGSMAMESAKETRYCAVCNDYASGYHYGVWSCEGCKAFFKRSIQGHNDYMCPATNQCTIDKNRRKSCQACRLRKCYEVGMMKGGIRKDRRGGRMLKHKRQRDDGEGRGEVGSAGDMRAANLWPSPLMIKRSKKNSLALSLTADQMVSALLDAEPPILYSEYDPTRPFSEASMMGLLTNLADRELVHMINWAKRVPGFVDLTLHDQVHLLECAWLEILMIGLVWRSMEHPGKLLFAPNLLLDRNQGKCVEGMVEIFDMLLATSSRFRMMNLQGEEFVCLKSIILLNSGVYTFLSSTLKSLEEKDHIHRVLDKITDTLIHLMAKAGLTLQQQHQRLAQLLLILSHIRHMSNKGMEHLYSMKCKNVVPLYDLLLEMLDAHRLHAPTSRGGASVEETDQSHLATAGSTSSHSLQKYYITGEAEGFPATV
Chain of Vitamin D3 receptor (Homo sapiens) (P11473 whole entry, looked up): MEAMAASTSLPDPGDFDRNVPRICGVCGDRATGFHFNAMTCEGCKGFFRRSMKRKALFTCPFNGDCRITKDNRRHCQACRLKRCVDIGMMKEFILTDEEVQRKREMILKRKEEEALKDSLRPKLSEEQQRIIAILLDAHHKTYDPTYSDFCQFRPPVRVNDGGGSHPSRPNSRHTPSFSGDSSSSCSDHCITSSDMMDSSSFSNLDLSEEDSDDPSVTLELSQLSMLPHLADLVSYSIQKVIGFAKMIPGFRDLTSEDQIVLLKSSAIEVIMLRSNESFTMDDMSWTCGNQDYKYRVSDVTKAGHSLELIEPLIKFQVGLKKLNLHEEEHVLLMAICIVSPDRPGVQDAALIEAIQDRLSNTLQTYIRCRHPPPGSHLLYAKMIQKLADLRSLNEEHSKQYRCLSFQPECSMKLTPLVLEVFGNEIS
Chain of Peroxisome proliferator-activated receptor delta (Homo sapiens) (Q03181 whole entry, looked up): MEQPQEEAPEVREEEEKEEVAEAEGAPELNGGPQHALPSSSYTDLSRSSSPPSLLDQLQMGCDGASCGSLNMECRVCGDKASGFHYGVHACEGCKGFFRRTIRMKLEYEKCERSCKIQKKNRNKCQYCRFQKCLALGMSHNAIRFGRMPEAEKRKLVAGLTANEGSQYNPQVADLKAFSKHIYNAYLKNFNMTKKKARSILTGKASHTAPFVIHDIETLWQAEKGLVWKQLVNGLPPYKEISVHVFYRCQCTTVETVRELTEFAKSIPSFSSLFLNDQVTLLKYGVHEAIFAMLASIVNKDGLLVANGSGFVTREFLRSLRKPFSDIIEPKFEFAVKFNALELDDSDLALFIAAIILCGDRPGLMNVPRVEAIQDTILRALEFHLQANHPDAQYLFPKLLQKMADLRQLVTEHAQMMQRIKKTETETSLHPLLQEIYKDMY

CCc1ccc(C(=O)NN(C(=O)c2cc(C)cc(C)c2)C(C)(C)C)cc1
inactive: Potency [1] | Potency [2] | outcome [3] | Potency [5] | Potency [6] | activation [7] 3.11% | activation [8] 1.38% | max response [9] -0.946% | Potency [10] | max response [11] -4.5% | max response [12] -11.8% | Potency [13]
1.33%: max response [4]

CC1(C)CN=C(NN=C(/C=C/c2ccc(C(F)(F)F)cc2)/C=C/c2ccc(C(F)(F)F)cc2)NC1
-117%: max response [14]
inactive: activation [8] -13.3% | max response [9] -2.05% | Potency [10]
active: Potency [1] 14.1 µM [inhibitor] | Potency [11] 25.1 µM | Potency [12] 44.7 µM | Potency [13] 50.1 µM

CCOP(=O)(NC(C)C)Oc1ccc(S(C)=O)c(C)c1 (configuration not stated)
-12.4%: max response [17]
-19.9%: max response [14]
0.27%: max response [4]
inactive: Potency [1] | outcome [15] | Potency [2] | Potency [16] | outcome [3] | Potency [5] | Potency [6] | max response [18] 0.125% | activation [7] -0.147% | activation [8] 3.87% | max response [9] -2.3% | Potency [10] | max response [11] 20.7% | max response [12] -0.132% | Potency [13] | max response [19] -1.03%

O=S(=O)(O)C(F)(F)C(F)(F)C(F)(F)C(F)(F)C(F)(F)C(F)(F)F
0.0729%: max response [17]
-12.5% and -11.4%: max response [4]
inactive: Potency [1] | outcome [15] | Potency [2] | Potency [20] | Potency [16] | outcome [3] | Potency [5] | Potency [6] | max response [18] -0.502% | activation [7] -1.95% and 1.08% | activation [8] 2.71% and 0.937% | max response [9] 12% and 14.9% | Potency [10] | max response [11] 4.85% and -13.8% | max response [12] -20.2% and -14.6% | Potency [13] | max response [19] -2.73% and -3.57%
-35.3% and 95.7%: max response [14]

O=C=Nc1ccc(Cl)cc1
inactive: Potency [1] | outcome [15] | Potency [20] | Potency [16] | outcome [3] | Potency [5] | max response [18] -10.5% | activation [7] 3.11% | activation [8] 2.71% | max response [9] -0.75% | max response [11] -2.93% | max response [12] -9.38% | Potency [13] | max response [19] 8.51%
-14.4%: max response [4]
-52.1%: max response [14]
-4.38%: max response [17]

CNC(=O)Oc1cc(C)cc(C(C)C)c1
-15.4%: max response [4]
-13.9%: max response [14]
inactive: Potency [1] | outcome [15] | Potency [2] | Potency [20] | Potency [16] | outcome [3] | Potency [5] | Potency [6] | max response [18] -3.46% | activation [7] 6.05% | activation [8] 0.548% | max response [9] 4.47% | Potency [10] | max response [11] 3.5% | max response [12] -6.56% | Potency [13] | max response [19] -3.71%
-5.53%: max response [17]
